# D2 ag-1: agonists of human D2 dopamine receptor; P14416; activation, % at 2 µM; actives 0.53% (n = 340,000); HEK293 T-REx D2 cells, calcium flux agonist mode;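 active = activation over 3 SD above normal in the single-dose calcium agonist read, cut at about 30% in these data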
# Target sequence (P14416 whole entry, looked up): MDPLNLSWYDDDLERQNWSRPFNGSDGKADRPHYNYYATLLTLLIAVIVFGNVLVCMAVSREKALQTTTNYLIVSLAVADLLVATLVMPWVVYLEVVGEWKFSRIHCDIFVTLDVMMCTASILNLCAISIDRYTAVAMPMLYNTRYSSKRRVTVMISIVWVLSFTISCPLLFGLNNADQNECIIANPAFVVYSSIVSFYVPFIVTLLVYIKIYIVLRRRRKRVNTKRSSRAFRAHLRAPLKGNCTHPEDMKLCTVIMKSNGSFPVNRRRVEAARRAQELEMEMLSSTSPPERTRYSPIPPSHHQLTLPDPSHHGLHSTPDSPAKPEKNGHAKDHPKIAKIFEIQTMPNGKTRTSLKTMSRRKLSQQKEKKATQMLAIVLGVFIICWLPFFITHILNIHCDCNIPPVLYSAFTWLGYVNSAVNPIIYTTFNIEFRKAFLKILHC
#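 In this primary screen, compounds producing a positive calcium signal within 180 s of addition to tetracycline-induced, force-coupled HEK293 Trex D2 cells are flagged; cells are dye-loaded with a no-wash calcium kit beforehand.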
# D2 ag-2: agonists of human D2 dopamine receptor (beta-arrestin); P14416; DiscoveRx PathHunter D2 beta-arrestin, luminescence, 90 min; 100% = 57 uM dopamine signal; activation, % (concentration not given with the values); actives 0.084% (n = 360,000); AID 624465; in the data active = activation above about 40%; inconclusive = between about 15% and that limit
#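 DiscoveRx PathHunter D2 beta-arrestin cells (2,100/well) attached overnight, then compound-stimulated 90 min at 37 C in HBSS/10 mM HEPES/0.1% Tween-20 buffer; beta-galactosidase complementation read by luminescence after 1 h at ambient temperature. Dopamine 57 uM final (EC100) as control.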
# D2 PAM-1: positive allosteric modulators of human D2 dopamine receptor; P14416; DiscoveRx D2 beta-arrestin cells, luminescence, 90 min; 100% = 57 uM dopamine signal; potentiation, % (no concentration beside the values); actives 0.23% (n = 360,000); AID 624464; in the data active = potentiation above about 50%; inconclusive = mostly about 30% to 49%
#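 PathHunter beta-arrestin assay in DiscoveRx D2 cells. Compounds were added with an EC20 of dopamine (50 nM final) for 90 min at 37 deg C. Luminescence was read 1 h after detection reagent, with 57 uM dopamine as the EC100 control.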
# D2 antag: antagonists of human D2 dopamine receptor; P14416; HEK293 TREx D2 cells, calcium flux, dopamine EC80; inhibition, % at 10 µM; actives 2% (n = 340,000); AID 485344; in the data active = inhibition above about 30%; inactive = below that, where a call was filed
#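 Measurement of antagonist activity uses fluorescent calcium dye in inducible HEK293 T-REx D2 cells: 10 s baseline, compound addition with 180 s read, EC80 dopamine addition with a further 180 s read.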
# D2 PAM-2: positively modulates the human D2 dopamine receptor allosterically. AID 485347. actives 0.34% (n = 340,000). P14416. HEK293 T-REx D2, calcium flux, EC20 dopamine potentiation. potentiation, % at 10 µM;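 active = potentiation over 3 SD above the plate norm, cut at about 30% in these data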
#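 Calcium flux readout, no-wash dye, 1 read/s. Inducible HEK293 Trex D2 line, overnight 30 C. Compound alone 180 s (agonist flags), then EC20 dopamine, another 180 s to score potentiation.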
# D3 ag: D3 receptor agonism confirmed, beta-arrestin readout. shares compounds with D2 ag-1. actives 4% (n = 2,300). AID 720506. Potency, µM (series often up to 76.9 µM), usual class: activators. DiscoveRx D3 beta-arrestin cells, luminescence, 90 min; also: nearly all actives have a fitted effect of over 70% in size
# D2 ag-3: counter-screen for D3 agonists: human D2 dopamine receptor agonism | shares compounds with D2 ag-1 | DiscoveRx PathHunter D2 beta-arrestin, luminescence, 90 min; response scale: percent relative to full dopamine signal | Potency, µM (titrated, usually from 76.9 µM), most hits filed as activators | actives 5.9% (n = 2,300); also: nearly all actives have a fitted effect of over 70% in size
# A number is an active result; . = inactive; ? = inconclusive; / = no result shown; ! = a repeat was not active. Only some compounds are listed: those with a hit (about 2.4% of all), similar ones and a draw of the others. Unless noted, calls follow the shape of the dose curve; as a rule, active = well fitted activation curve with a large enough effect; inconclusive = small, poorly fitted or top-dose-only effect; inactive = flat fitted curve, though single readings scatter.
SMILES,D2 ag-1,D2 ag-2,D2 PAM-1,D2 antag,D2 PAM-2,D3 ag,D2 ag-3
CO/N=C(\c1nonc1N)N1CCN(c2ccc(Cl)cc2[N+](=O)[O-])CC1,/,.,.,/,/,/,/
CCCN(CCC)CCCNC(=O)CC1Nc2ccccc2NC1=O (stereo not drawn),51,.,.,.,.,.,.
CN(CCOc1ccc(Cl)cc1)Cc1cccc(S(=O)(=O)N(C)C)c1,70.1,.,.,48.3,.,7.08µM,?
Clc1ccc(SCCOCCN2CCCCC2)cc1,.,.,.,.,.,/,/
CNc1nc(N)c([N+](=O)[O-])c(Nc2cccc(F)c2)n1,.,.,.,.,.,.,.
CCN1CCN(CCC(=O)Nc2ccc3c(c2)OCO3)CC1,.,.,.,.,.,/,/
Cc1ccc2oc(=O)c3cnn(CC(=O)N4CCN(c5cc(Cl)ccc5C)CC4)c3c2c1,.,/,/,/,.,/,/
COc1cccc(-n2cc(CN(C)C(=O)C3CCC(=O)N(C4CC4)C3)cn2)c1 (stereo not drawn),/,.,.,/,/,/,/
O=C(CCN1CCN(c2ccccc2F)CC1)Nc1ccc2c(c1)OCO2,80,?,.,86,.,?,?
Cc1cc(Cl)ccc1OCC(=O)NCCCn1ccnc1,.,.,.,.,.,/,/
CC(/C=C/c1ccccc1)=N\NC(=S)NC(C)C,31.2,.,.,.,.,.,.
Nc1ccc2c3c(cccc13)C(=O)N(c1ccccc1)C2=O,.,.,.,.,.,/,/
O=C(NC(Nc1nc2ccc([N+](=O)[O-])cc2s1)(C(F)(F)F)C(F)(F)F)c1cccnc1,.,.,.,.,.,.,.
O=C(CN1CCCC1)Nc1cc(C(F)(F)F)cc(C(F)(F)F)c1,51,.,.,.,.,.,.
Cn1c(=O)cc(SCC(=O)N2CCN(Cc3ccc4c(c3)OCO4)CC2)c2ccccc21,37.7,.,.,40.9,.,.,.
CCOC(=O)C1CCN(C(=O)c2cnn(-c3ccc(F)cc3)c2-n2cccc2)CC1,.,/,/,/,.,/,/
Cc1ccc(-c2nnc(Nc3ccc(O)cc3)c3ccccc23)cc1S(=O)(=O)N1CCN(C)CC1,.,/,/,/,.,/,/
O=C(NCc1ccccc1)c1nncc(-c2ccccc2)n1,.,.,.,.,.,.,.
O=C(CN1CCN(c2ccc(O)cc2)CC1)Nc1ccc2c(c1)OCCCO2,35,.,.,.,.,40µM,35µM
c1ccc(CNc2ccccn2)cc1,.,.,.,.,.,/,/
O=C(Cn1c(=O)n(Cc2ccc3c(c2)OCO3)c(=O)c2oc3ccccc3c21)Nc1ccccc1F,/,/,/,/,.,/,/
CCOC(=O)C1=CC[C@@H](c2ccccc2)N(S(=O)(=O)c2ccc(C)cc2)[C@H]1C#N,/,.,.,/,/,/,/
Cc1cc(C)nc(/N=C(\N)Nc2ccc(OCCC(C)C)cc2)n1,82.5,.,.,51.9,.,.,.
CCCCNc1c(NC(C)=O)c(=O)oc2ccccc12,.,.,.,.,.,/,/
C=C(C)C(=O)Nc1nnc(-c2ccccc2C)s1,.,.,.,52,.,.,.
SMILES,D2 ag-1,D2 ag-2,D2 PAM-1,D2 antag,D2 PAM-2,D3 ag,D2 ag-3
O=C(CN1C(=O)NC2(CCCC2)C1=O)Nc1nc(-c2ccc(F)cc2)cs1,.,.,.,.,.,.,.
O=C(Cn1ccc([N+](=O)[O-])n1)N1CCc2ccccc21,.,.,.,.,.,/,/
Cc1noc(Cn2c(=O)c3ccccc3n(CC(=O)Nc3cc(Cl)ccc3C)c2=O)n1,.,/,/,/,.,/,/
CN(C)c1ccc(NC(=O)C(=O)NCCOc2ccccc2)cc1,34,.,.,.,.,?,.
CC(CCCCCCCCC(=O)O)N(CCO)C(=O)OC(C)(C)C (stereo not drawn),.,.,.,.,.,.,.
CCOc1ccc(-c2nc(SCC(=O)NC3CCCC3)c(-c3ccccc3)[nH]2)cc1OC,.,/,/,/,.,/,/
COc1ccc(C2CC(c3ccc(Cl)cc3)Nc3nc(NC(=O)c4ccco4)nn32)cc1 (stereo not drawn),.,.,.,.,.,/,/
O=C(COc1ccccc1)Nc1nnc(S(=O)(=O)N2CCCCCC2)s1,50.0!,.,.,.,.,.,.

# Compound activity as filed in PubChem BioAssay.
